# The full list was thinned out, with hits kept by preference.
# HT1080NT lethal: qHTS for induction of synthetic lethality in tumor cells producing 2HG: qHTS for the HT-1080-NT fibrosarcoma cell line; HT-1080-NT fibrosarcoma viability, CellTiter-Glo ATP luminescence, 48 h; Potency, µM (highest dose often 46.1 µM), for inactives: top-dose activity, negative = less viability, actives largely listed as cytotoxic; hit rate 1.6% among 360,000; AID 686970, 2013;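 note: NT is the 2HG producing partner of a matched IDH1 knockdown line; potency is the fitted concentration of half-maximal effect; 0% = DMSO-treated cells and -100% = media-only wells without cells; nearly all actives have a fitted effect of over 55% in size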
#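 Viability of the 2HG-overproducing fibrosarcoma line after 48 hours of compound exposure at 37 degrees C was determined by luminescence with CellTiter-Glo, and concentration-effect curves were then fitted and categorized.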
# TDP1 cell noCPT: qHTS for Inhibitors of human tyrosyl-DNA phosphodiesterase 1 (TDP1): qHTS in cells in absence of CPT. DT40 Tdp1-/- hTDP1 cells, no CPT, ATP luminescence, 48 h. Potency, µM (series often up to 46.2 µM), without a hit: at the top dose activity change, negative = growth inhibition, actives largely listed as inhibitors. hit rate 15% among 420,000; note: potency is the fitted concentration of half-maximal effect; nearly all actives have a fitted effect of over 55% in size
#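 Cells were dispensed at 400 per well, compounds added by pin tool, plates incubated ≥48 hr at 37 °C, then CellTiter-Glo added for 30 min at room temperature before luminescence reading. Line: DT40 Tdp1-/- complemented with hTDP1; camptothecin omitted.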
# HT1080 IDH1KD tx: qHTS for induction of synthetic lethality in tumor cells producing 2HG: qHTS for the HT-1080-IDH1KD cell line | AID 686971, 2013 | Potency, µM (highest dose often 46.1 µM), without a hit: top-dose activity, negative = toxicity, most hits filed as cytotoxic | HT-1080 IDH1 knockdown viability, ATP luminescence, 48 h | hit rate 2% among 360,000;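 note: potency is the fitted concentration of half-maximal effect; 0% = DMSO wells and -100% = cell-free medium wells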
#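 % activity derives from luminescence (CellTiter-Glo), normalised to DMSO and no-cell wells. HT-1080-IDH1KD cells, 750/well, had 48 h compound exposure at 37 °C.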
# IL-1B inflam inh: qHTS for Inhibitors of Inflammasome Signaling: IL-1-beta AlphaLISA Primary Screen; THP-1 LPS/ATP IL-1B secretion, AlphaLISA, 16 h; stronger effect = lower value; activity change, % at 57.5 µM; hit rate 4.7% among 360,000; AID 743279, 2014; in the data active = activity change below about -50%; inconclusive = mostly about -30% to -49%
#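 Secreted IL-1B measured by AlphaLISA bead assay after 16 h compound exposure of THP-1 cells; compounds (final up to 57.5 uM) added 1 h before LPS (250 ng/mL) and ATP (1.25 mM) stimulation; lower signal means less secretion.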
# ALOX12 inh: Primary qHTS assay for inhibitors of human arachidonate 12S-lipoxygenase (ALOX12): Round 2; hit rate 1.1% among 580,000; purified 12hLO, xylenol orange hydroperoxide absorbance; Polyunsaturated fatty acid lipoxygenase ALOX12 (Homo sapiens), P18054; Potency, µM (top dose mostly 108 µM), for the others: at the top dose activity change, negative = inhibition, most hits filed as inhibitors; AID 1671190, 2021; note: potency is the fitted concentration of half-maximal effect
# Target sequence (P18054 whole entry, looked up): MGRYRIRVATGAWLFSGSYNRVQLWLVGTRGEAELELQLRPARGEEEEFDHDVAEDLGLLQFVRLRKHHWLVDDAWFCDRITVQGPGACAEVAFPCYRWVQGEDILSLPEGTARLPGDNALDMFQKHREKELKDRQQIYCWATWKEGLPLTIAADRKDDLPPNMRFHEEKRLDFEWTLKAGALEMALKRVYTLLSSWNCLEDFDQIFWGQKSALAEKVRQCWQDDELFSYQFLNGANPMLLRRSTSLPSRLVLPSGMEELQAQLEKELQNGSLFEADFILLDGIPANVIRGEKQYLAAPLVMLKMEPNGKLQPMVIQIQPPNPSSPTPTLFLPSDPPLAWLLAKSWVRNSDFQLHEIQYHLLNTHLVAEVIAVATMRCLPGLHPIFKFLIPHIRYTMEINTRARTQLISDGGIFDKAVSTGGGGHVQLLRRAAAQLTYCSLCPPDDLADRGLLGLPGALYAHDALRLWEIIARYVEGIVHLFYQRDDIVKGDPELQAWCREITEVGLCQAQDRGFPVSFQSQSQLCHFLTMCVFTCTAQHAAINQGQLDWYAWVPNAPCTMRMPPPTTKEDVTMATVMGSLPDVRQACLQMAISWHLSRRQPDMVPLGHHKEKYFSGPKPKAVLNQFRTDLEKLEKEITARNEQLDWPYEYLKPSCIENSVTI
#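 Purified human 12hLO at 150 nM in 25 mM Hepes, 0.01% Triton X-100, pH 7.0, preincubated 15 min at room temperature with compound. Reaction started with 40 uM arachidonic acid, 30 min at room temperature. Hydroperoxide measured by Fe-xylenol orange, 573/405 nm absorbance ratio.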
# TDP1 cell CPT: qHTS for Inhibitors of human tyrosyl-DNA phosphodiesterase 1 (TDP1): qHTS in cells in presence of CPT | AID 686979, 2013 | Potency, µM (series often up to 46.2 µM), inactives show top-dose activity change, negative = growth inhibition, hits mostly inhibitors | hit rate 12% among 420,000 | chicken DT40 Tdp1-/-;hTDP1 cells + 20 nM CPT, ATP luminescence, 48 h; note: potency is the fitted concentration of half-maximal effect; nearly all actives have a fitted effect of over 55% in size
#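 Cell growth measured by CellTiter-Glo luminescence after a minimum 48 h, 37 C compound exposure with 20 nM CPT in Tdp1-knockout DT40 cells stably expressing hTDP1, seeded 400/well; qHTS titration format.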
# * = called active by the depositor; ? = inconclusive; nt = not tested or not shown; [ ] = remark or other dose. Unless noted, calls come from the whole dose curve; as a rule, active = well fitted curve in the direction sought with a large enough effect; inconclusive = small, poorly fitted or top-dose-only effect, or another doubt; inactive = no such curve, though single readings can be large; an effect the other way counts as inactive or inconclusive. Unless noted, % is set by controls: 0 for no effect and ±100 for the full control effect.
SMILES,HT1080NT lethal,TDP1 cell noCPT,HT1080 IDH1KD tx,IL-1B inflam inh,ALOX12 inh,TDP1 cell CPT
CCOC(=O)c1c(C)c(C(=O)N2CCN(c3ccccc3)CC2)c(C)n1C,-0.2%,-25.2%,-7.0%,-69.3*,1.9%,-20.5%
O=S(=O)(NC1CCc2nnc(C3CC3)n2CC1)c1cccnc1 (stereo unspecified),nt,nt,nt,nt,31.5%,nt
COc1cc([N+](=O)[O-])cc(/C=N/NC(=O)c2cccnc2)c1O,-0.1%,?,-1.5%,-2.6,0.0%,?
Cc1ccc(-c2cc(C(=O)N/N=C/C(Br)=C/c3ccccc3)n[nH]2)o1,20.6µM*,10.3µM*,20.6µM*,?,-9.9%,11.6µM*
CN1C[C@H](NCc2cccc(Cl)c2)CCC[C@@H](C(=O)NCc2cc(F)cc(F)c2)CC1=O,nt,nt,nt,nt,2.9%,nt
O=C(NCc1ccc(Cl)cc1)c1cc2ccc3cccnc3c2[nH]1,nt,?,nt,nt,6.3%,-2.5%
CCCNc1ccc(-c2nc(-c3ccccn3)no2)cc1[N+](=O)[O-],nt,-15.5%,nt,nt,-27.6%,-4.9%
CCc1ccc(C(=O)OCC(=O)c2c(N)n(CC(C)C)c(=O)n(C)c2=O)cc1,?,?,-11.6%,-7.5,0.0%,?
O=C([C@H]1C[C@H](Oc2ccccc2)CN1C(=O)COc1ccc(F)cc1)N1CCOCC1,nt,nt,nt,nt,19.8%,nt
CN1CCN(c2ccccc2NC(=O)Cc2ccc(Cl)cc2)CC1,-17.8%,-18.3%,-20.0%,-28.5,22.8%,-17.8%
COc1ccc(NC(=O)COc2ccccc2Cc2ccccc2)cc1S(N)(=O)=O,-8.6%,14.6µM*,-24.8%,-6.2,1.7%,20.6µM*
N#Cc1ccc(/C=N/Nc2ccccc2Cl)cc1,nt,nt,nt,nt,10µM*,nt
CC[C@@H](NCCCn1ccc(NC(=O)OCc2ccccc2)nc1=O)c1ccccc1,-4.2%,16.4µM*,-20.9%,-27.0,-7.3%,?
COc1ccccc1C(OC(=O)c1cccs1)C(=O)NCC1CCCO1 (stereo unspecified),0.8%,-16.0%,-8.1%,5.5,18.7%,-8.1%
COc1ccc(CNc2ccnc(-c3cccnc3)n2)c(OC)c1,nt,?,nt,nt,44.7µM*,23.1µM*
COCCN1C(=O)c2cccn2CC1CNS(=O)(=O)c1ccccc1 (stereo unspecified),nt,nt,nt,nt,26.0%,nt
COc1ccc(C2(CNC(=O)c3cc([N+](=O)[O-])cc([N+](=O)[O-])c3)CCCC2)cc1OC,-14.3%,16.4µM*,-3.0%,23.1,-7.9%,20.6µM*
O=C1c2ccc(Cl)cc2S(=O)(=O)c2cccc(C(=O)N3CCN(c4ccc(Cl)cn4)CC3)c21,?,16.4µM*,?,-93.4*,?,13µM*
CCOc1cc(S(=O)(=O)NCc2ccc(OC)cc2)c(OCC)cc1-n1cnnn1,12.6µM*,2.06µM*,8.91µM*,27.7,-20.4%,4.11µM*
C(=N\N=C(c1ccccc1)c1ccccc1)/c1cccs1,nt,nt,nt,nt,50.4%,nt
COc1ccc(NC(=O)c2ccc3c(=O)n(CC4CCCO4)c(=S)[nH]c3c2)c(OC)c1 (stereo unspecified),7.4%,13µM*,5.6%,15.3,-13.1%,?
CCc1cc(C(=O)NCCN2Cc3ccccc3OC(c3ccsc3)C2)n(C)n1 (stereo unspecified),nt,20.6µM*,nt,nt,-17.0%,?
O=C(Nc1ccc2oc(-c3cccnc3)nc2c1)c1ccc(Cl)c([N+](=O)[O-])c1,nt,nt,nt,nt,-6.1%,nt
N#Cc1ccc(CSc2ccc(S(=O)(=O)N3CCCCCC3)cn2)cc1,-4.4%,29.1µM*,-20.2%,-4.7,-3.1%,?
Cc1ccc(CN(Cc2ccco2)C(=O)c2oc3ccc(C)cc3c2C)cc1,nt,14.6µM*,nt,nt,-9.7%,?
SMILES,HT1080NT lethal,TDP1 cell noCPT,HT1080 IDH1KD tx,IL-1B inflam inh,ALOX12 inh,TDP1 cell CPT
Cc1ccc(-c2nn3c(C)nnc3s2)cc1NC(=O)c1ccc(-c2ccc(Cl)cc2Cl)o1,?,6.51µM*,?,21.4,-19.6%,7.31µM*
Cc1ccc(-n2c(C)cc(C=C3C(=O)N(C)C(=O)N(C)C3=O)c2C)cc1,15.3%,-0.7%,7.9%,-6.1,6.0%,6.0%
O=C(c1ccc(S(=O)(=O)c2ccc(F)cc2)c([N+](=O)[O-])c1)N1CCCCCC1,-21.1%,2.31µM*,?,-103.0*,-7.6%,3.26µM*
Cc1[nH]n(-c2cccc3ccccc23)c(=O)c1/C=N/NC(=O)c1cccc([N+](=O)[O-])c1,?,1.3µM*,?,31.8,44.7µM*,2.06µM*
CC(C)[C@H](NC(=O)c1ccc(C(C)(C)C)cc1)C(=O)N1CCN(Cc2ccc3c(c2)OCO3)CC1,?,3.66µM*,18.4µM*,-72.3*,-13.1%,3.66µM*
Cc1cccc(NC(=O)COc2ccc3c(C)cc(=O)oc3c2)c1,nt,nt,nt,nt,8.4%,nt
Cc1ccc(C)c(N2CCN(S(=O)(=O)c3cc(C(=O)Nc4ccccc4C(F)(F)F)ccc3F)CC2)c1,nt,13µM*,nt,nt,-15.8%,11.6µM*
Cc1c(NC(=O)COC(=O)c2cc3c4ccccc4n(C)c3s2)c(=O)n(-c2ccccc2)n1C,-11.9%,-30.0%,-0.7%,-55.0*,?,-13.5%
CC(=O)Nc1cccc(C(=O)NC2(c3ccc(F)cc3)CCC2)c1,nt,nt,nt,nt,-1.3%,nt
CS(=O)(=O)c1ccc(CN2C[C@H](O)C[C@H]2c2nc(-c3cnccn3)no2)cc1,nt,nt,nt,nt,14.1%[176 µM],nt
COc1ccc(-c2cc(=O)c3ccc(O)cc3o2)cc1OC,nt,nt,nt,nt,30.1%,nt
COC(=O)C1=C(C)N(Cc2ccccc2)C(=NCCc2cccnc2)N[C@H]1c1ccccc1,?,20.6µM*,-17.1%,-58.3*,nt,11.6µM*
Cc1ccc2oc(C(=O)Nc3ccc(S(=O)(=O)N4CCCC(C)C4)cc3)cc(=O)c2c1 (stereo unspecified),nt,8.2µM*,nt,nt,-15.6%,16.4µM*
CCCCn1nnc(NC(=S)NC(=O)c2ccc(OCC)c([N+](=O)[O-])c2)n1,-2.4%,20.6µM*,5.5%,6.2,?,?
Cc1cc(S(=O)(=O)Nc2cc(C)c(O)c(C)c2)c(C)s1,?,2.91µM*,?,-14.7,?,2.59µM*
Cc1ccccc1NS(=O)(=O)c1ccc(C(=O)N2CCCC(C(F)(F)F)C2)cc1 (stereo unspecified),-2.2%,11.6µM*,-7.9%,-2.1,-9.1%,?
O=C1C(NS(=O)(=O)c2cccs2)=C(N2CCOCC2)C(=O)c2ccccc21,?,?,?,10.3,?,?
CCc1nc(CN2CCN(c3ccc(C(F)(F)F)cn3)CC2)c(C)[nH]1,?,6.51µM*,-13.3%,-0.3,0.0%,11.6µM*
c1ccc(CNC2(c3nnnn3-c3ccccc3)CCCC2)cc1,nt,nt,nt,nt,30.7%,nt
COCc1cc(C[C@@H]2CC[C@H](O)[C@@H](CNC3CCCCC3)O2)no1,nt,nt,nt,nt,5.4%[176 µM],nt
Cc1c(C(=O)Nc2ccc(Cl)cc2)c2ccccn2c1C(=O)c1ccc(F)cc1,23.0%,-21.6%,15.2%,0.0,-13.2%,-14.8%

# Screens: PubChem BioAssay, National Center for Advancing Translational Sciences (NCATS)
